Assay outcomes as filed in PubChem BioAssay.
MITF TRPM1 inh: inhibitors of MITF-dependent TRPM1 promoter reporter, primary screen, cell-based, SK-MEL-5, single point, luciferase | SK-MEL-5 TRPM1 promoter luciferase, 24 h | inhibition, % at 12.5 µM | AID 488899, 2010 | hit rate 0.83% among 330,000;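 active = mean inhibition across replicates of 60% or more, whatever share of single replicates reaches that level; inconclusive = some that reach 60%, reason not given; inactive = mean inhibition across replicates below 60%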
EWS-Fli inh: EWS/Fli-driven NR0B1 reporter inhibitors, primary screen, A673 cells, NR0B1 luciferase, luminescence, MLPCN library; viability-normalised; inhibition, % at 12.6 µM; hit rate 0.67% among 350,000;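 active = mean inhibition of at least 50% after viability correction, with every replicate also passing that limit; inconclusive = mean reaches 50% but only one of two replicates passes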;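 also: firefly luciferase signal divided by Alamar Blue viability fluorescence both relative to DMSO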
PAX8 reporter: inhibitors of PAX8-driven TPO luciferase reporter, primary screen, RMG-I cells, single concentration | inhibition, % at 12.6 µM | hit rate 1.2% among 360,000 | SteadyGlo, 24 h;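 active = mean replicate inhibition at least 60% with every replicate also reaching 60%; inconclusive = only one of the two criteria is met; inactive = mean below 60% and not all replicates reaching 60%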;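 also: luciferase light reporting Pax8 driven TPO promoter activity; plate controls were median of neutral control wells for no effect and mitoxantrone controls for full effect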
Shn3 3UTR inh: reduction of Shn3 3'UTR firefly luciferase signal, primary screen, Schnurri-3 inhibitor project, cell-based, Clone20 osteoblasts, set 2. Clone20 osteoblast Shn3 3'UTR firefly luciferase, 24 h. inhibition, % at 12.5 µM. hit rate 0.52% among 360,000;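 active = mean inhibition of at least 75% with every replicate also reaching 75%; inconclusive = mean inhibition at least 75% but some replicate below; inactive = mean inhibition below 75%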;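 also: 0% = median of neutral control wells and 100% = pilot-screen positive control compound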
Peg3 promoter: Peg3 promoter-driven luciferase inhibitors, primary screen, cell-based, HeLa, luciferase luminescence; HeLa PEG-Prom luciferase reporter, overnight; inhibition, % at 20 µM; hit rate 1.7% among 360,000;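 active = inhibition of at least 50% at 20 µM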
ABHD5-PLIN5 inh: ABHD5-PLIN5 interaction inhibitors, primary screen, cell lysate, split luciferase complementation, luminescence; inhibition, % at 4 µM; AID 602281, 2012; hit rate 0.78% among 360,000; Perilipin-5 (Homo sapiens) + 1-acylglycerol-3-phosphate O-acyltransferase ABHD5 (Homo …; Split G. princeps luciferase complementation, 4 h;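 active = inhibition above the mean inhibition across every tested compound plus 3 SD, cut at about 22% in these data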;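 also: 0% = DMSO only wells and the 100% control is not disclosed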
Target sequence (Q00G26 whole entry, looked up): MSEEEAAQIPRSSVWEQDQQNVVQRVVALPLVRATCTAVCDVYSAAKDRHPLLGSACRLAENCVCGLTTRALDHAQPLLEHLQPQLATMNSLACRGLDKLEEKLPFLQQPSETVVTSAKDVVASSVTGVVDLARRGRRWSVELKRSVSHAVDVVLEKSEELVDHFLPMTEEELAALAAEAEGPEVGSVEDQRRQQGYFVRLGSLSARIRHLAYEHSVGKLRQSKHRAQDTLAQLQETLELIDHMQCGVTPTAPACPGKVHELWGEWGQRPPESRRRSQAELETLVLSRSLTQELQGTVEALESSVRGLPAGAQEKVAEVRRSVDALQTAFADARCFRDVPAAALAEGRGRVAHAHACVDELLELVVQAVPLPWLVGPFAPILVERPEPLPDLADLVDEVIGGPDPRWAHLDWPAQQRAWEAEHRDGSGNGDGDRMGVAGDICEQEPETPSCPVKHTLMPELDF
Target sequence (Q8WTS1 whole entry, looked up): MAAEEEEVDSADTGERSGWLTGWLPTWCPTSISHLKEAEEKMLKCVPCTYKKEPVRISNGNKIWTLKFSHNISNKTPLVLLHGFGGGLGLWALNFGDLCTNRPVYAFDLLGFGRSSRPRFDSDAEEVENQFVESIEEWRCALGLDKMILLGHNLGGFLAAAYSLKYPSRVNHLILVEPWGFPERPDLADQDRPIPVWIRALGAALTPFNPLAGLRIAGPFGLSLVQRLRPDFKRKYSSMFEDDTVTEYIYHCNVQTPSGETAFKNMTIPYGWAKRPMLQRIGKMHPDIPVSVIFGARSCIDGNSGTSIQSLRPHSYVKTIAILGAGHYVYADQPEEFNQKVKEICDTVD
Starred values were filed as active, the others as inactive; ! = not confirmed by another sample. Sampled rows, rich in hits. Any-hit rate of the full collection: about 3%.

For O=C1/C(=C/c2ccccc2F)SC(=S)N1CCC(=O)N1CCCCC1CCO (stereo not drawn) the results were MITF TRPM1 inh 13.6, PAX8 reporter 45.4, Shn3 3UTR inh -18.5, Peg3 promoter 52.8* and ABHD5-PLIN5 inh 6.4.
`C[C@@H]1CN([C@@H](C)CO)C(=O)c2cc(C#CC3(O)CCCC3)cnc2O[C@H]1CN(C)Cc1ccccn1` gave EWS-Fli inh 3.7 and PAX8 reporter -7.5.
For COC(=O)CSc1nnc([C@H](Cc2ccccc2)NC(=O)OC(C)(C)C)o1 the results were MITF TRPM1 inh -3.4, Shn3 3UTR inh -22.9, Peg3 promoter 7.8 and ABHD5-PLIN5 inh 1.1.
`COc1ccccc1C#Cc1ccc2c(c1)O[C@@H](CN(C)C)[C@H](C)CN([C@@H](C)CO)S2(=O)=O` gave EWS-Fli inh 2.2.
For Cc1cc(C(=O)CCl)c(C)n1CCc1ccc(F)cc1 the results were MITF TRPM1 inh 88.3*, EWS-Fli inh 40.3, PAX8 reporter 32.0, Shn3 3UTR inh 70.2, Peg3 promoter 56.0* and ABHD5-PLIN5 inh 2.9.
COc1cc(-c2c(-c3cc(OC)c(OC)c(OC)c3)noc2C)ccc1F was read as EWS-Fli inh 65.8* and PAX8 reporter 87.8*.
For O=C(N/N=C\C=C\c1ccc2c(c1)OCO2)c1ccc(F)cc1 the results were MITF TRPM1 inh -3.6, EWS-Fli inh 0.5, PAX8 reporter -20.5, Shn3 3UTR inh -13.8, Peg3 promoter -53.3 and ABHD5-PLIN5 inh -0.6.
O=C1NCN(c2ccccc2)C12CCN(CCCC(c1ccc(F)cc1)c1ccc(F)cc1)CC2 was read as MITF TRPM1 inh 9.5, EWS-Fli inh 46.3, PAX8 reporter 20.0, Shn3 3UTR inh 54.8, Peg3 promoter 82.0* and ABHD5-PLIN5 inh 5.0.
COc1ccc(NC(=O)Nc2ccc3c(c2)[C@@H]2C[C@H](CC(=O)NCc4ccccc4F)O[C@@H](CO)[C@@H]2O3)cc1 was read as EWS-Fli inh 0.1 and PAX8 reporter -12.0.
Screening Cc1ccccc1S(=O)(=O)N1C[C@@H]2N[C@H](C1)C2c1ccc(-c2cccc(C#N)c2)cc1 (stereo partly drawn) returned EWS-Fli inh 5.1 and PAX8 reporter 93.6*!.
`CC(=NNC(=S)N1CCN(c2ccccn2)CC1)c1ccccn1` gave MITF TRPM1 inh -6.8, EWS-Fli inh -9.2, PAX8 reporter -29.9, Shn3 3UTR inh 3.8, Peg3 promoter -7.0 and ABHD5-PLIN5 inh -7.9.
`C[C@@H]1CN([C@@H](C)CO)C(=O)c2cc(N(C)C)ccc2O[C@@H]1CN(C)Cc1ccc(Oc2ccccc2)cc1` gave EWS-Fli inh -9.2 and PAX8 reporter 83.6*.
For c1ccc(C[n+]2csc3ccccc32)cc1 the results were MITF TRPM1 inh 1.3, EWS-Fli inh -72.5, Shn3 3UTR inh -21.4, Peg3 promoter -13.4 and ABHD5-PLIN5 inh 13.8.
For O=C(c1ccc(F)cc1)N1CC(=O)N2[C@H](CO)[C@@H](c3ccc(/C=C/c4ccccc4)cc3)[C@H]2C1 the results were EWS-Fli inh -3.0 and PAX8 reporter 16.1.
For O=C(Cn1ncc(Cl)c(Cl)c1=O)N1CCN(S(=O)(=O)c2ccc3ccccc3c2)CC1 the results were MITF TRPM1 inh 89.1*, PAX8 reporter 97.2*, Shn3 3UTR inh 9.5, Peg3 promoter 105.6* and ABHD5-PLIN5 inh 2.6.
